Hit rate of the full screen: of about 13,000 compounds, about 3,200 (25%) showed an effect of 50% or more. The list shows a part of the results.
System: P. falciparum stage V gametocytes
Parameters: BacTiter-Glo ATP luminescence viability of purified stage V gametocytes in 384-well plates, per cent inhibition versus DMSO
Conditions: 48 h, 5 µM; inhibitor

Row | SMILES | % Inhibition [%]
1 | CCn1c(-c2nonc2N)nc2c(-c3cccc(NC(=O)Nc4cccc(C#N)c4)c3)ncc(OCCCN)c21 [TCMDC-136195] | 98.06
2 | CC1(C)N=C(N)NC(NOCC=Cc2ccccc2)=N1 [TCMDC-131690] | -2.035
3 | COC(=O)c1ccc(CC(C)NCC(O)c2cccc(OCc3ccccc3)c2)cc1 (stereo not drawn) [TCMDC-131486] | 29.25
4 | Cc1c[nH]c2ccc(/C=C/C(=O)NC3CCC(CCN4CCc5ccc(C#N)cc5CC4)CC3)cc12 (centres unmarked) [TCMDC-139669] | 1.674
5 | Cc1cccc2[nH]c(-c3cccc(-c4cccc(NC(=O)Cc5cnc[nH]5)c4)c3)nc12 [TCMDC-136950] | -8.646
6 | COc1ccc(NC(=O)c2ccc(-c3nc(-c4cccc(C(F)(F)F)c4)cs3)cc2)cc1N1CCN(C)CC1 [TCMDC-138686] | 5.66
7 | COCCNCc1cccc(-c2ccc(CN(C(=O)NC3CCCCC3)C3CCN(Cc4ccccc4)CC3)cc2)c1 [TCMDC-140636] | 84.07
8 | CN1CCN(c2ccnc3cc4c(cc23)N(C(=O)Nc2ccc(-c3ccncc3)c3ccccc23)CC4)CC1 [TCMDC-139371] | 4.895
9 | COc1ccc(NC(=O)/C=C/c2cc(F)cc(C(F)(F)F)c2)cc1OCCN(C(C)C)C(C)C [TCMDC-140669] | -66.83
10 | COc1ccc2nccc([C@@H](O)CN3CCC(NCc4nc5c(F)cccc5[nH]4)CC3)c2c1 [TCMDC-140760] | 20.74
11 | COc1ccc2nccc([C@@H](O)CN3CCC(NCc4cc5ccccc5[nH]4)CC3)c2n1 [TCMDC-140670] | 14.92
12 | COc1ccccc1CCNc1nc(C)cc(N[C@@H](Cc2ccccc2)C(=O)NCCc2ccccc2)n1 [TCMDC-134803] | 83.15
13 | CCNc1cc(C(=O)N[C@@H](Cc2ccccc2)[C@H](O)CNCc2cccc(-c3cncnc3)c2)cc(N2CCCC2=O)c1 [TCMDC-141687] | 18.59
14 | O=C(Cc1ccccc1)NC(Nc1ccc([N+](=O)[O-])cc1)C(Cl)(Cl)Cl (stereo not drawn) [TCMDC-125789] | 52.36
15 | CCCCOC(=O)C1=C(C)NC2=C(C(=O)CC(c3ccc(OC)c(OC)c3)C2)C1c1ccc(O)cc1 (centres unmarked) [TCMDC-125635] | 28.36
16 | CCN(CC)CCN(Cc1ccc(-c2ccc(C(F)(F)F)cc2)cc1)C(=O)Cn1nc(-c2ccc(C(F)(F)F)cc2)ccc1=O [TCMDC-141575] | 69.38
17 | O=C(NC1CCN(CCN2CCc3ccccc3CC2)CC1)c1ccc(-c2ccc(C(F)(F)F)cc2)cc1 [TCMDC-138831] | -7.885
18 | Cc1c(-c2cccc(Br)c2)[nH]c2nc(N)nc(N)c12 [TCMDC-137836] | -91.89
19 | Cc1ccc2nc(-c3ccc(C(=O)NC4CCN(Cc5ccccc5)CC4)s3)[nH]c2c1 [TCMDC-140399] | -1.012
20 | COCCN1CCC(N(Cc2ccc(-c3ccc(OC(F)(F)F)cc3)cc2)C(=O)Cn2c(CCc3cccc(F)c3F)cc(=O)c3ccccc32)CC1 [TCMDC-136001] | 86.7
21 | COc1ccc(NC(=O)c2ccc(C=Cc3ccc(C(F)(F)F)cc3)cc2)cc1N1CCN(C)CC1 [TCMDC-138674] | 15.84
22 | COc1ccc2nccc([C@@H](O)CN3CCC(NCc4ccc(OC)c(NC(C)=O)c4)CC3)c2c1 [TCMDC-141564] | -24.43

Row | SMILES | % Inhibition [%]
23 | COc1cc2nc(NC3CCN(Cc4ccccc4)CC3)nc(N)c2cc1OC [TCMDC-131886] | 84.09
24 | O=S(=O)(NC1CCN(c2ccnc3ccccc23)C1)c1ccc(OC(F)(F)F)cc1 (stereo not drawn) [TCMDC-133581] | 2.209
25 | NC(N)=Nc1nc(-c2cccc(NC(=O)NCCc3c[nH]c4ccc(OCc5ccccc5)cc34)c2)cs1 [TCMDC-139557] | -16.48
26 | N=C(N)c1ccc(Oc2ccc(C(=N)N)cc2)cc1 [TCMDC-124287] | 24.59
27 | Cc1cc2ncn(-c3nccc(NCc4ccc(F)c(C)c4)n3)c2cc1C [TCMDC-135880] | 65.21
28 | COc1ccc(Cl)cc1N1CCN(CCCNC(=O)c2ccc(-c3nc4cc(Cl)c(C)cc4[nH]3)c(F)c2)CC1 [TCMDC-140030] | -22.25
29 | C=C[C@]1(C)C[C@@H](OC(=O)c2cncn(COC)c2=O)[C@]2(C)[C@H](C)CC[C@]3(CCC(=O)[C@H]32)[C@@H](C)[C@@H]1O [TCMDC-141314] | 6.014
30 | Cc1[nH]c(C)c(-c2ccc(OCCn3cnc(Cl)c3Cl)cc2)c(=O)c1Br [TCMDC-134570] | -18.53
31 | CCCNCc1ccc(-c2ccc(CN(CCOC)C(=O)CCc3ccc(OC)cc3)cc2)nc1 [TCMDC-141539] | 54.14
32 | CCCCCN1CCC(NC(=O)c2ccc(C(=O)Nc3ccc(C(C)C)cc3)cc2)CC1 [TCMDC-136751] | 8.673
33 | O=C(Nc1ccc2c(c1)CCNCC2)c1ccc(-c2ccc(Cl)cc2)cc1 [TCMDC-141480] | 106.4
34 | CCCCN(Cc1cccc(C(F)(F)F)c1Cl)c1ccc(C(O)(C(F)(F)F)C(F)(F)F)cc1 [TCMDC-135213] | -4.716
35 | COc1cc(NC(=O)Nc2ccc([N+](=O)[O-])cc2OC)c(OC)cc1Cl [TCMDC-124366] | 14.63
36 | O=C(Nc1ccc(SC(F)(F)F)cc1)Nc1ccnc2ccccc12 [TCMDC-139287] | 73.37
37 | Oc1ccc(CCNc2nc(N/N=C/C=C/c3ccc(Cl)cc3)nc(N3CCNCC3)n2)cc1 [TCMDC-138545] | -5.801
38 | COc1ccc(C2CCN(CCCCNC(=O)c3ccc(NC(=O)c4ccc(Cl)cc4)cc3)C2)c(OC)c1 (stereo not drawn) [TCMDC-138281] | 10.37
39 | O=C(Nc1ccc2c(c1)CCN2C1CCN(Cc2cccc(F)c2F)C1)c1ccco1 (centres unmarked) [TCMDC-135067] | 14.1
40 | CC1CN=C(c2cccc(NC(=O)Nc3cccc(C4=NCC(C)N4)c3)c2)N1 (centres unmarked) [TCMDC-137194] | 7.217
41 | O=C(Nc1ccc(-c2ccccc2)cc1)Nc1cccc(Cn2cnc(N3CCCNCC3)cc2=O)c1 [TCMDC-133363] | -19.33
42 | O=C(Nc1cc(F)cc(F)c1)N1CCOC(CCN2CCC(c3ccccc3)CC2)(c2ccc(Cl)c(Cl)c2)C1 (stereo not drawn) [TCMDC-135333] | 17.76
43 | O=c1cnc2ccc(F)cc2n1CCN1CCC(NCc2cc(-c3ccccc3)cs2)CC1 [TCMDC-135134] | -21.73
44 | O=C(O)C(F)(F)F.c1cc(-c2ccc(CNCCc3ccncc3)cc2)cc(-c2nc3ccccc3[nH]2)c1 [TCMDC-132553] | 67.12

— PMC4552634, “A New Set of Chemical Starting Points with Plasmodium falciparum Transmission-Blocking Potential for Antimalarial Drug Discovery” (PLoS ONE, 2015)
